Among the data in PubChem BioAssay AID1963822 (ICCB-Longwood Screening Facility, Harvard Medical School, 2024) are z-score values, retold here.

Several values for one entry are separate records, joined by “and”; a condition that tells them apart may be missing. Identical values can stand only once. In all, about 55,000 compounds went through this assay and about 90 (0.2%) were called active. The rule behind the calls is not given here. What follows is part of a selection rich in actives, with near analogues and random picks from the rest. Where a structure was tested more than once in an assay, its records may differ in their call.

The test in a line: anaerobic choline-dependent bacterial growth inhibition – minimal medium, absorbance (AID 1963822). Particulars: Gram-negative bacterium anaerobic choline minimal medium.
The mark [1] stands for this setting: measured here: choline growth z-score, timepoint 1, stronger effect = lower value.

As to `COc1ccc(OC)c(CNC(=O)C2CCCN(c3ncnc4c3oc3ccccc34)C2)c1` (configuration not stated), the z-score was -0.39 (inactive) (stronger effect = lower value) and -0.94 under setting [1].
For `Cc1ccc(F)c(NS(=O)(=O)c2cc(-c3nc(C(C)(C)C)cs3)cs2)c1` the same measures were 0.79 (inactive) and 0.58.
For the compound `O=C(NC1CCCCC1)c1ccc(Cl)c(-n2nnc3cccnc32)c1`, the z-score is 0.14 (inactive) (stronger effect = lower value) and 0.44 under setting [1].
Take `COc1ccc(-c2nn(-c3ccccc3)cc2C2CC(c3ccccc3)=NN2S(C)(=O)=O)cc1` (configuration not stated): the z-score is, setting by setting: (stronger effect = lower value) 0.58 (inactive); under setting [1], 0.97.
For `CCC(Sc1nnc(-c2ccccc2NC(C)=O)c(=O)[nH]1)C(=O)Nc1c(C)cc(C)cc1C` (configuration not stated) the same measures were 0.57 (inactive) and -0.51.
Taken in the same sequence, the figures for `CCC(=O)Nc1cccc(-c2noc(C3CCCN(C(=O)c4ccc(F)cc4)C3)n2)c1` (configuration not stated) were 0.07 (inactive) and -0.16.
Take `CCOC(=O)c1cnc(SC(CC)C(=O)Nc2ccc(Br)cc2)nc1N` (configuration not stated): the z-score runs as follows: (stronger effect = lower value) 0.81 (inactive); under setting [1], 0.87.
For `CN(C)CCCNC(=O)c1sc2ncccc2c1-n1cccc1` the same measures were -0.76 (inactive) and -0.95.
Taken in the same sequence, the figures for `O=C(O)c1c[nH]c2ccc(S(=O)(=O)NC3CCCCNC3=O)cc2c1=O` (configuration not stated) were 1.32 (inactive) and 1.13.
Taken in the same sequence, the figures for `CCc1nc2ccccc2c(=O)n1Cc1noc(CN2C(=O)COc3ccccc32)n1` were 0.03 (inactive) and 0.5.
As for `COc1ccc2nc(-n3nc(C)c4c3NC(=O)CC4c3ccc4c(c3)OCO4)sc2c1` (configuration not stated), the z-score (stronger effect = lower value) was 1.23 (inactive) and the z-score under setting [1] was found to be 1.32.
Taken in the same sequence, the figures for `O=C(c1nnc(-c2ccc(S(=O)(=O)N3CCCC3)cc2)o1)N1CCCC1` were 0.25 (inactive) and 0.12.
Consider `Cc1csc2ncc(C(=O)N3CCCCCC3)c(=O)n12`, for which the z-score is, setting by setting: (stronger effect = lower value) -0.29 (inactive); under setting [1], -0.07.
Taken in the same sequence, the figures for `CN(CCc1noc(-c2ccccc2Cl)n1)S(=O)(=O)c1cccc2nsnc12` were 0.03 (inactive) and -1.43.
In the case of `COC(=O)C1=CN(C)S(=O)(=O)N=C1C`, the z-score by setting is: (stronger effect = lower value) 1.05 (inactive); under setting [1], 0.71.
Taken in the same sequence, the figures for `Cc1cccc(C2C3=C(CC(c4ccccc4)CC3=O)Nc3onc(C)c32)c1` (configuration not stated) were 1.84 (inactive) and 1.45.
Taken in the same sequence, the figures for `CCC(=O)Nc1nc2cc(NC(=O)Nc3cccc(Cl)c3)ccc2s1` were 0 (inactive) and -0.84.
As to `CCOc1ccc(N(Cc2nc3nc(C)cc(C)n3n2)C(=O)CC(C)C)cc1`, the z-score was -0.89 (inactive) (stronger effect = lower value) and -1.11 under setting [1].
Taken in the same sequence, the figures for `CC(C)n1cnc(S(=O)(=O)N2CCC(C(=O)N3CCCC3)CC2)c1` were 0.57 (inactive) and -0.23.
For `Cc1noc(-c2cccnc2N2CCN(C(c3ccccc3)c3ccccc3)CC2)n1` the same measures were 0.85 (inactive) and 0.28.
`O=C1CN(C(=O)CSc2ccc(Cl)cc2)c2ccccc2N1`: the z-score (stronger effect = lower value) is -2.07 (inactive) and the z-score under setting [1] is -0.23.
Take `CN1CCC[C@@H]1CCO[C@](C)(c1ccccc1)c1ccc(Cl)cc1`: the z-score reads like this: (stronger effect = lower value) -1.24 (inactive) and -1.63 (active) and 0.92 (inactive); under setting [1], 0.36 and -2.85 and -1.59.
Turning to `COc1cc(C2OC(c3ccccc3)=NN2C(C)=O)ccc1O` (configuration not stated), the z-score was -1.46 (inactive) (stronger effect = lower value) and -1.53 under setting [1].
For `COc1ccc(NC(=O)C2CCN(C(=O)c3ccc(-c4noc(C)n4)cc3)CC2)cc1OC` the same measures were 0.58 (inactive) and -0.71.
For `Cc1cccc(-c2nn3c(=O)cc(CN4CCN(C(=O)c5cccc(Br)c5)CC4)nc3s2)c1`, the z-score was 0.88 (inactive) (stronger effect = lower value) and 0.71 under setting [1].
Taken in the same sequence, the figures for `COCc1cc(C)nc2sc3c(c12)NC(C)N(c1ccc(C)cc1)C3=O` (configuration not stated) were -0.14 (inactive) and -1.91.
